These results are taken from PubChem BioAssay AID1214 (Sanford-Burnham Center for Chemical Genomics, 2008).

Out of some 190,000 compounds screened, about 10 (0.005%) were called active. The list is a sample of the results. Unmarked numbers belong to inactive results.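 The calls were made as follows: active = activation factor of 2 or more at 20 µM, relative to plate controls; inactive = the rest.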

For this assay, the target named is Mannose-6-phosphate isomerase (Homo sapiens) (UniProt P34949). The assay can be described thus: MPI enzyme activity enhancement – biochemical, fluorescence intensity, near-Km mannose 6-phosphate, primary screen (AID 1214). Conditions: purified human PMI, coupled resazurin fluorescence, 20 min; at 20 µM; stronger effect = higher value; 1 = vehicle control, 0 substrate-free wells. For orientation: The colour change of resazurin is a common sign of viable cells or microbes.
Mannose-6-phosphate isomerase (Homo sapiens), sequence (P34949 whole entry, looked up): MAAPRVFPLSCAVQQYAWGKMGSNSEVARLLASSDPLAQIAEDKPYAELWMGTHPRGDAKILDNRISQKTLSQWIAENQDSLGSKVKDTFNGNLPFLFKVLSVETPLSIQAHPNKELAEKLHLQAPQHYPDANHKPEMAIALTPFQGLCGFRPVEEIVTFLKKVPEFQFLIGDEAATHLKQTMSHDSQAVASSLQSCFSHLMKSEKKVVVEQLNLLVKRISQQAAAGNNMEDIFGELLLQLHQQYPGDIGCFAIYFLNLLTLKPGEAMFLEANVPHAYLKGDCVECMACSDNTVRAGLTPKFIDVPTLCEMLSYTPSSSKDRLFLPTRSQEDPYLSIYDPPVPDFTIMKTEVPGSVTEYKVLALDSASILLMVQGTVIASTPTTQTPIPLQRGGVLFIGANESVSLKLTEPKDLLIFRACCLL
Consider `COC(=O)c1cc(NC(=O)CN2CCN(C(C)=O)CC2)cc(C(=O)OC)c1`, for which the activation factor was 0.9.

Consider `C/C(N)=C(/C#N)C(=O)COC(=O)CNS(=O)(=O)c1ccc(C)cc1`, for which the activation factor is 1.

Take `CCNC(=O)CC1C(=O)N(c2ccc(F)cc2)C(=O)N1CCc1sccc1C` (configuration not stated): the activation factor is 1.1.

Take `CCOc1ccc(C(C)=O)cc1CSc1nnc(-c2ccncc2)n1CCOC`: the activation factor was 1.1.

As to `CCOCCCNCc1ccc(OCc2ccc(F)cc2)c(OC)c1`, the activation factor is 0.9.

Consider `CCCCc1nnc(NC(=O)CSc2nc(N)cc(=O)[nH]2)s1`, for which the activation factor is 0.8.

With `O=C(NCCN1C(=O)S/C(=C\c2cccnc2)C1=O)c1cccc(OC(F)F)c1`, the activation factor is 0.9.

For `O=C1/C(=C\c2cccnc2)CN(Cc2ccccc2)C/C1=C\c1cccnc1`, the activation factor was 0.9.

On to `Cc1nnc(SC(C(=O)Nc2cc(Cl)cc(Cl)c2)c2ccccc2)[nH]c1=O` (configuration not stated), for which the activation factor is 1.

With `CC(C)CC(=O)NC(=S)NNC(=O)c1cccc([N+](=O)[O-])c1`, the activation factor was 0.9.

Consider `CC1CCCCN1C(=S)NCc1ccccc1` (configuration not stated), for which the activation factor is 0.9.

As for `CN(C)S(=O)(=O)c1ccc(NC(=O)N2CCOCC2)cc1`, the activation factor was 1.

As for `Cc1cc(C(=O)COC(=O)CNC(=O)c2ccc(F)cc2)c(C)n1Cc1ccco1`, the activation factor was 0.9.

For `Cc1ccc2nc(-c3cccnc3)c(NC3CCCC3)n2c1`, the activation factor is 0.9.

In the case of `CC(C)[C@H](NC(=O)c1ccc(F)cc1)C(=O)OCC(=O)NC(=O)c1cccn1C`, the activation factor is 0.9.

In the case of `CCOC(=O)C1=C(C)OC(N)=C(C#N)C1c1cncc(-c2ccc(F)cc2)c1` (configuration not stated), the activation factor was 1.1.

Consider `CCC(C)NC(=O)c1nn(C)c(=O)c2ccccc12` (configuration not stated), for which the activation factor was 1.1.

`O=C(CN1C(=O)CC(c2ccccc2)S(=O)(=O)c2ccccc21)NC1CCCC1` (configuration not stated): the activation factor is 1.1.

In the case of `N#Cc1ccc(CSc2nnc3ccccn23)cc1`, the activation factor was 1.

As for `Cc1ccnc(SCC(N)=O)n1`, the activation factor is 1.1.

Consider `CCC(C)(C)C1CCC(=NNC(=O)c2ccc(Br)o2)CC1` (configuration not stated), for which the activation factor is 1.

For the compound `CCOC(=O)/C(=N\Nc1ccccc1[N+](=O)[O-])c1csc(Nc2ccccc2)n1`, the activation factor was 0.9.

With `COC(=O)C(C)N=Cc1ccccc1` (configuration not stated), the activation factor is 0.9.

Regarding `Cc1onc(C(=O)NN)c1C(=O)N1CCN(C(c2ccccc2)c2ccccc2)CC1`, the activation factor is 0.9.

With `CCOCCCNC(=O)C(NC(=O)Cc1c[nH]c2ccccc12)c1ccc(OC)cc1` (configuration not stated), the activation factor was 0.9.

`CC/C(O)=C1\C(=O)CC(C)(C)CC1=NCCc1nc2ccccc2[nH]1`: the activation factor was 1.1.

Take `N#Cc1ccccc1NC(=O)c1cccc(COc2ccc(Cl)cc2Cl)c1`: the activation factor was 0.9.

`CCCCc1ccc(NC(=S)NCCCN2CCOCC2)cc1`: the activation factor was 1.

Consider `COc1cc(CNCCN(C)C)ccc1OCc1c(F)cccc1Cl`, for which the activation factor was 1.

Consider `O=C(CCNC(=O)Cn1ccc2ccccc2c1=O)NCCC1=CCCCC1`, for which the activation factor is 1.

Regarding `Cn1c(=O)c2cc(S(=O)(=O)NCCC(=O)Nc3ccc(F)cc3F)ccc2n(C)c1=O`, the activation factor was 1.

As to `Cc1cccc(C)c1NC(=O)C1(N(C(=O)c2ccccn2)c2ccc(O)cc2)CCCCC1`, the activation factor was 0.9.

On to `Cc1ccc(CN2CCN(Cc3ccccc3-c3ccco3)CC2CCO)o1` (configuration not stated), for which the activation factor was 0.9.

As for `CCOCCCNC(=O)C(NC(=O)c1ccccc1O)c1ccccc1` (configuration not stated), the activation factor is 1.1.

Turning to `O=C(Cc1ccccc1)NNC1CC(=O)N(c2ccc(Br)cc2)C1=O` (configuration not stated), the activation factor was 0.9.

As for `Cc1ccc(-c2ccc(/C=C(\C#N)C(N)=S)o2)c([N+](=O)[O-])c1`, the activation factor was 1.

Regarding `Cn1cc(C(=O)NCc2ccccc2F)cn1`, the activation factor is 1.

As for `OC1CSc2nc3ccccc3n2C1` (configuration not stated), the activation factor is 0.9.

Consider `CCN(C(=O)COC(=O)c1cc(NS(=O)(=O)c2ccc(Cl)c([N+](=O)[O-])c2)ccc1O)C1CCCCC1`, for which the activation factor is 0.8.

With `COCCCNC(=O)C1CCC(CNS(=O)(=O)c2ccc(OC)cc2)CC1` (configuration not stated), the activation factor was 1.

As for `COc1ccc(N2CCN(C(C)=C3C(=O)c4ccccc4C3=O)CC2)cc1`, the activation factor was 0.9.

Take `COc1ccc(OC)c(-n2c(=S)[nH]c3cc(C(=O)N4CCCCC4)ccc3c2=O)c1`: the activation factor is 1.

Regarding `Cn1c(CNC(=O)c2ccccc2F)nnc1SCc1ccc(F)cc1`, the activation factor is 1.2.

`COc1ccc2c(c1)c(=O)c(C(=O)c1ccc(Cl)cc1)cn2CC(=O)Nc1ccc(F)cc1`: the activation factor was 1.

As to `CC(C)NC(=S)Nc1cccc2cnccc12`, the activation factor was 1.

Turning to `O=C(N/N=C/c1ccc(Cl)cc1)c1nc2ccc([N+](=O)[O-])cc2c(=O)[nH]1`, the activation factor was 1.

On to `CCCNC(=O)OC[C@H]1O[C@H](CCO/N=C/[C@@H](NS(=O)(=O)c2ccc(C)cc2)[C@H](C)/C=C/CC(=O)OC)C=C[C@@H]1Oc1ccc(OC)cc1`, for which the activation factor was 0.9.

For `O=C(Nc1nnc(SCc2ccccc2Cl)s1)c1cccc([N+](=O)[O-])c1`, the activation factor is 0.9.

For the compound `CSc1ccc(CNCCN2CCOCC2)cc1`, the activation factor was 1.1.

Regarding `CC(C)(C)NC(=O)NC(=O)COC(=O)Cc1c(F)cccc1Cl`, the activation factor was 1.2.

For `CCCCCC1CCC(c2nnc(SCC(C)=O)o2)CC1` (configuration not stated), the activation factor was 1.

For `Cc1ccccc1OCCC(=O)OCC(=O)NC(C)c1ccccc1` (configuration not stated), the activation factor is 1.

As to `O=C(CSc1cccc[n+]1[O-])c1ccc(-c2ccccc2)cc1`, the activation factor was 1.2.

Consider `Cc1cc([N+](=O)[O-])nn1CC(=O)Nc1ccc(Cc2ccncc2)cc1`, for which the activation factor is 1.

As to `COCCNC(=O)C(OC(=O)c1cccs1)c1ccc(F)cc1` (configuration not stated), the activation factor is 1.

As for `Cc1ccc(S(=O)(=O)N2CCN(CC(=O)N/N=C/c3ccc(Br)s3)CC2)cc1`, the activation factor was 0.9.

As to `CN(CC(=O)NCCc1ccccn1)S(=O)(=O)c1ccc(Cl)cc1`, the activation factor is 0.9.

In the case of `CC1=C(C(=O)Nc2cc(C)ccn2)C(c2cnn(C)c2)C2=C(CC(c3ccccc3)CC2=O)N1` (configuration not stated), the activation factor was 1.

As to `O=C(Nc1ccc(CSc2ccccc2)cc1)c1ccc(CN2CCOCC2)cc1`, the activation factor was 1.1.

For the compound `COc1ccc(Cl)cc1NC(=O)C(C)N1CCc2ccccc21` (configuration not stated), the activation factor was 1.1.

For `Cc1ccn(CC(=O)N2N=C(C(F)F)CC2(O)C(F)F)n1` (configuration not stated), the activation factor is 1.1.

For `N#Cc1c(C(F)(F)F)cc(-c2ccc(Cl)cc2)nc1SCC(=O)O`, the activation factor is 1.
